An excerpt weighted towards active compounds, which were near 1.6% of everything screened.
KCNQ2 enhance: potentiators of rat KCNQ2 potassium channel. B-score at 10 µM. Potassium voltage-gated channel subfamily KQT member 2 (Rattus norvegicus), O88943. AID 2239, 2010. CHO-K1 KCNQ2, FluxOR thallium flux fluorescence; stronger effect = higher value. actives 0.54% (n = 310,000);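 active means fluorescence ratio B-score at least 3 SD of library B-scores, with initial fluorescence B-score within 3 of them, cut at about 5.3 in these data; same plate scores as AID 2156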;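 further: B-score of peak minus minimum over baseline fluorescence ratio after K+ and Tl+ stimulus; positive B-score means potentiation of KCNQ2 with more thallium influx and brighter signal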
Target sequence (O88943 whole entry, looked up): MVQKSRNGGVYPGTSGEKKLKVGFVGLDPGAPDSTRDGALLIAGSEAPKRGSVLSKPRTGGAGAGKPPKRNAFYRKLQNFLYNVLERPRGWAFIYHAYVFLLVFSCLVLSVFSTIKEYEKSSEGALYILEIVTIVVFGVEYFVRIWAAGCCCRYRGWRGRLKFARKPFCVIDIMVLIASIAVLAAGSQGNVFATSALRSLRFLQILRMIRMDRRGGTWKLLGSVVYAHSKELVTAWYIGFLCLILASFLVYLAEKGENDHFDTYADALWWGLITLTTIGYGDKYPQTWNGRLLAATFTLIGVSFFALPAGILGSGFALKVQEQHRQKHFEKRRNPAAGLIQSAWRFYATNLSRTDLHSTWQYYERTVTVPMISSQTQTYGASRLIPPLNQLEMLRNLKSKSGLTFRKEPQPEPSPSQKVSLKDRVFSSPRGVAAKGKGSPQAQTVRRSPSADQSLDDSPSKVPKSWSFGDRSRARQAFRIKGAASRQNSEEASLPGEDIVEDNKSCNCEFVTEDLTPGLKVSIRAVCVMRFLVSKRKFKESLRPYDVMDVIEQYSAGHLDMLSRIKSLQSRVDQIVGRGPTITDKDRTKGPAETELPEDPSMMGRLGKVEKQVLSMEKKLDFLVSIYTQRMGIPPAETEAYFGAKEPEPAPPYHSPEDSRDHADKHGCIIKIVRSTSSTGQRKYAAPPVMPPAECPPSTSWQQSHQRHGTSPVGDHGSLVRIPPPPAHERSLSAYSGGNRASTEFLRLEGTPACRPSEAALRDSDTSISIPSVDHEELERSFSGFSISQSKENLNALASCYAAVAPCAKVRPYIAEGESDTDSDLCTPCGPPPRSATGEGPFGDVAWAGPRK
KCNQ2 block: rat KCNQ2 potassium channel inhibitors, primary screen, cell-based, CHO-K1, FluxOR thallium flux, B-score; B-score at 10 µM; AID 2156, 2009; 20 min; stronger effect = lower value; actives 1.1% (n = 310,000);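 active means fluorescence ratio B-score at most minus 3 library SDs, with starting brightness B-score within 2 library SDs, cut at about -5.5 in these data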
Kir21 confirm: mouse Kir2.1 channel blockers, retest, confirmation, cell-based, FluxOR thallium flux, duplicate; actives 41% (n = 2,300); Kir2.1-expressing cells, FluxOR thallium flux fluorescence; stronger effect = lower value; shares compounds with KCNQ2 enhance; Tl flux remaining, % of negative control (stronger effect = lower value), % at 10 µM;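 active means Primary-screen hit whose thallium flux fell at least 3 control SD below untreated wells in both duplicates, with normal baseline fluorescence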;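 further: 0% = blank wells without stimulus and 100% = stimulated no-compound controls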
HEK293 Tl flux: alters thallium flux in parental HEK293 cells, Kir2.1 counter-screen. AID 2105. FluxOR thallium flux fluorescence; 0% = unstimulated blank wells. actives 19% (n = 2,300). FluxOR signal as % of negative control (100 = no effect), % at 10 µM. shares compounds with KCNQ2 enhance;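 active means dye signal at least 3 control SD above or below untreated wells in both duplicates, raw fluorescence within 3, either direction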;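 further: percent is based on the flux ratio of peak minus minimum fluorescence over baseline F0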
CHO-K1 Tl ctr: nonspecific thallium flux increase in parental CHO-K1, confirmation, counter-screen for KCNQ2 potentiator project, cell-based, FluxOR thallium flux, duplicate; parental CHO-K1 cells, FluxOR thallium flux fluorescence; zero = vehicle mean+3SD, 100% = vehicle-minus-blank window; shares compounds with KCNQ2 enhance; activity increase over 3SD of controls, % at 10 µM; actives 43% (n = 1,200);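 active means signal rise of at least 3 SD above the untreated control mean, in both duplicate wells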;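 further: counter screen of KCNQ2 potentiator hits so any rise reflects channel-independent effects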
KCNQ1 sel pot: human KCNQ1 channel potentiation off-target, confirmation, selectivity assay for KCNQ2 potentiator project, cell-based, CHO, FluxOR thallium flux. shares compounds with KCNQ2 enhance. CHO KCNQ1 stable, FluxOR thallium flux fluorescence; beyond 3SD, as % of vehicle-control signal. activation over 3SD threshold, % at 10 µM. actives 28% (n = 1,200). AID 2283, 2010;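 active means fluorescence ratio rise of at least 3 SD of vehicle wells above their mean, in both replicate wells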;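 further: 0% = vehicle mean plus 3 SD and 100% = vehicle minus unstimulated blank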
KCNQ2 pot conf: rat KCNQ2 channel potentiators, confirmation, cell-based, CHO, FluxOR thallium flux, duplicate. shares compounds with KCNQ2 enhance. CHO-KCNQ2 cells, FluxOR thallium flux fluorescence. potentiation, less the hit threshold, % at 10 µM. actives 68% (n = 1,200). AID 2287, 2010;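 active means fluorescence ratio rising 3 SD or more over the vehicle control mean in both replicates, plus primary screen hit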;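 further: peak minus minimum thallium fluorescence divided by baseline after K/Tl stimulus; 0% = vehicle mean plus 3 SD and 100% = vehicle minus unstimulated blank difference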
Kir21 spec: mouse Kir2.1 channel activation off-target, confirmation, selectivity assay for KCNQ2 potentiator project, cell-based, HEK293, FluxOR thallium flux. HEK293 Kir2.1, FluxOR thallium flux fluorescence. activity over 3SD threshold, % at 10 µM. actives 2% (n = 1,200). AID 2345, 2010. shares compounds with KCNQ2 enhance;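 active means fluorescence ratio rise of at least 3 SD above the vehicle-control mean, seen in both replicates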;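 further: 0% = vehicle mean plus 3 SD and 100% = vehicle minus no-stimulus blank window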
KCNQ2 W236L pot: potentiators of retigabine-insensitive KCNQ2 W236L, mechanism study for KCNQ2 potentiator project, cell-based, rat KCNQ2 W236L, CHO, automated patch clamp; shares compounds with KCNQ2 enhance; AID 2558, 2010; current increase over 3SD of negative controls (%), stronger effect = higher value, % at 25 µM; automated patch clamp current; actives 10% (n = 940);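 active means current increase at least 3 SD of the untreated controls above them in both duplicate recordings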
Active calls of the source: *; i = inactive; · = not tested or not shown.

SMILES	KCNQ2 enhance	KCNQ2 block	Kir21 confirm	HEK293 Tl flux	others
Cc1ccc(S(=O)(=O)NCCC(=O)N2CCC(Cc3ccccc3)CC2)cc1	5.3*	i	i	i	CHO-K1 Tl ctr=13*;KCNQ1 sel pot=-22;KCNQ2 pot conf=-19;Kir21 spec=-35;KCNQ2 W236L pot=i
CCc1ccc(C(C)NC(=S)NCc2ccc(F)cc2)cc1 (centres undefined)	4.6	i	·	·
O=C(NCCc1ccc(Cl)cc1)C1(c2ccccc2)CC1	·	i	34%*	i
CCOC(=O)/C=C1/N(C)c2ccccc2C1(C)C	1.9	i	·	·
Cc1nc2ccc(Br)cc2c(-c2ccccc2)c1C(=O)O	·	i	·	·
Cc1[nH]nc(SCC(=O)NC2CCCCC2)c1[N+](=O)[O-]	1.6	i	·	·
COC(=O)NNC(=O)C(C)Oc1ccc(Cl)cc1Cl (centres undefined)	·	i	·	·
Cc1ccc(S(=O)(=O)/N=C/c2c(O)ccc3ccccc23)cc1	·	i	·	·
CCCN1CC(=O)N2Cc3[nH]c4ccccc4c3C[C@H]2C1=O	·	i	·	·
CC(C)(O)C#Cc1ccc(C(=O)N2CCN(c3ccc(Cl)cc3)CC2)cc1	·	i	·	·
Cn1c(=O)c(=O)n(C)c2cc([N+](=O)[O-])c(N3CCOCC3)cc21	·	i	·	·
CCC(=O)OCc1c(C(F)(F)F)nn(C)c1Sc1ccc(F)cc1	·	i	48%*	i
CCC(=O)N(CCC(Cc1ccccc1)c1ccco1)Cc1ccco1 (centres undefined)	·	i	54%*	i
C=CCNC(=S)NNC(=O)c1ccc(C)c(Cl)c1	·	i	·	·
CCOC(=O)C1=C(C)NC(SC)=C(C#N)C1CC(C)C (centres undefined)	·	i	74%*	i
CC(C)(C)c1ccc(-c2cc(C(=O)NNC(=O)Nc3ccccc3)c3ccccc3n2)cc1	·	i	·	·
CCCCC(O)(CCCC)C(=O)NN(C(=O)OC)c1ccccc1	·	i	·	·
CCS(=O)(=O)c1ccc(N=Nc2ccc(O)c3ncccc23)c(OC)c1	0.63	i	·	·
COc1ccc(CCN2CC(C(=O)NCc3cccc4[nH]ccc34)CCC2=O)cc1 (centres undefined)	·	i	·	·
COc1ccc(C(=O)OC(COc2ccccc2)Cn2ccnc2)cc1 (centres undefined)	·	i	54%*	i
COc1ccc(C(=O)C(c2ccccc2)N2CCOCC2)cc1 (centres undefined)	1.2	i	·	·
CCCCOc1ccc(Br)cc1/C(C)=N/NC1=NCCN1	·	i	i	i
CCOc1cc(CNC2CCCC2)cc(Cl)c1OCc1ccccc1	·	i	34%*	134%*
O=C(NC(=S)Nc1ccccc1Br)c1ccco1	9.5*	i	i	181%*	CHO-K1 Tl ctr=4.9*;KCNQ1 sel pot=91*;KCNQ2 pot conf=19*;Kir21 spec=-20;KCNQ2 W236L pot=i
CCCCCn1c(CN2CCN(c3cc(Cl)ccc3C)CC2)nc2c1c(=O)[nH]c(=O)n2C	·	i	·	·
SMILES	KCNQ2 enhance	KCNQ2 block	Kir21 confirm	HEK293 Tl flux	others
CN(CCOc1ccc(Br)cc1)CC(O)COc1ccc(C#N)cc1 (centres undefined)	·	i	·	·
N#Cc1ccc(Cl)cc1NC(=O)CSc1nc2nc(-c3cccs3)cc(C(F)(F)F)c2c(=O)[nH]1	1.5	i	·	·
O=c1[nH]c(CSc2ccccn2)nc2c1oc1ccccc12	0.02	i	·	·
COc1ccc(OC)c(NC(=O)c2[nH]c(C)c(C(C)=O)c2C)c1	0.07	i	·	·
COc1ccc(-c2oc3c(CC=C(C)C)c(O[C@@H]4O[C@H](CO)[C@@H](O)[C@H](O)[C@H]4O)cc(O)c3c(=O)c2O[C@@H]2O[C@@H](C)[C@H](O)[C@@H](O)[C@H]2O)cc1	·	i	·	·
O=c1nc2n(c3ncccc13)CCCCC2	3.4	i	·	·
CC(C)OC(=O)c1c(NS(=O)(=O)c2ccccc2)sc2c1CCCC2	2.2	i	i	i
OC(CNCc1ccco1)COc1ccccc1 (centres undefined)	·	i	·	·
CCOc1cc(N2CCOCC2)c(OCC)cc1NC(=O)COC(=O)[C@@H]1CCCN1S(=O)(=O)c1ccccc1F	0.76	i	·	·
COCCn1c(SCC(=O)Nc2ccccc2OC)nc2ccccc21	·	i	·	·
Cc1ccc(OCC(=O)NNC(=O)c2ccccc2OCc2c(C)noc2C)cc1	0.05	i	·	·
CC1CCN(S(=O)(=O)c2ccc3c(c2)N(CC(=O)NCCN2C(C)CCCC2C)C(=O)CS3)CC1 (centres undefined)	·	i	·	·
CCc1cc(C(=O)N/N=C/c2ccc(O)cc2O)c2ccccc2n1	·	i	·	·
O=C(CCCCN1CCCCC1)c1ccccc1	0.54	i	·	·
C=CCN1C(=O)c2ccc(C(=O)N3CCN(c4ccccc4OC)CC3)cc2C1=O	·	i	·	·
Cc1ccc(C(=O)NCC(=O)Nc2ccncc2)s1	·	i	·	·
O=S(=O)(NCCCSc1ccccc1)c1ccccc1F	·	i	·	·
COc1ccccc1OCCCCOc1ccccc1C(C)=O	0.77	i	·	·
O=C(Nc1ncc(Cl)cc1Cl)c1c(F)cccc1Cl	0.09	i	·	·
COc1ccc(C)cc1NC(=O)C(=O)NNC(=O)c1ccco1	15*	i	i	359%*	CHO-K1 Tl ctr=3.4*;KCNQ1 sel pot=-31;KCNQ2 pot conf=54*;Kir21 spec=-12;KCNQ2 W236L pot=i
CC(=O)Nc1ccc(/C(C)=N/Nc2nc(N3CCOCC3)nc(N3CCOCC3)n2)cc1	·	i	·	·
